In assay [1] the test system is Human papillomavirus type 1a protein E7 (residues 44-93). In words: small molecules binding HPV E7 44-93 – biochemical, small-molecule microarray, residues 44-93, 635 nm fluorescence, primary screen (AID 1108).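 Further: E7 fragment applied at 1 µg/mL in TBST for 1 h at 4 C; score combines spot fluorescence with its signal to noise ratio.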 The note with it: fluorescence 635 nm, higher = more signal.
Assay [2] can be described thus: hepatitis C replication reporter changes, two-sided – Huh7 cells, luciferase reporter, HCV replication inhibitor project, primary screen (AID 1109).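 Further: huh7 hepatoma cells harbouring a luciferase neomycin HCV replicon reporter; luciferase luminescence as measure of HCV replicon replication; test concentration not given here.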 The note with it: Huh7 HCV replicon luciferase reporter, 48 h; higher = more signal. A general note: A reporter such as luciferase makes a cellular process visible.
Assay [3] concerns the target Left-right determination factor 2 (Homo sapiens) (UniProt O00292). Put plainly: small molecules binding LEFTY2 protein – biochemical, small-molecule microarray, 635 nm fluorescence scan, primary screen (AID 1110). The note with it: higher = more signal.
For assay [4], the target named is Calmodulin-1 (Homo sapiens) (UniProt P0DP23). In words: small molecules binding calmodulin-1 with EGTA – biochemical, small-molecule microarray, Cy5-labelled CALM1, profiling panel (AID 1111).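 Further: labelled calmodulin applied in Tris saline Tween buffer holding calcium plus EGTA and DTT.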 The note with it: Cy5-CALM1 binding fluorescence, higher = more signal.
Assay [5] has the same target. Put plainly: small molecules binding Ca-loaded calmodulin-1 – biochemical, small-molecule microarray, Cy5-labelled CALM1, plus calcium, artefact control for SMM control-protein annotation, profiling panel (AID 1112).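 Further: score merges spot fluorescence with signal to noise from triplicate slides.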 Particulars: Cy5-CALM1 binding fluorescence, higher = more signal.
Assay [6] can be described thus: probe aWnt5a binding to arrayed compounds – biochemical, biotinylated probe, 635/667 nm fluorescence, primary screen (AID 1113).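 Further: score merges 667 nm fluorescence intensity with signal-to-noise per printed feature.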 The note with it: small-molecule microarray, higher = more signal.
Assay [7] can be described thus: probe aShh binding to arrayed compounds – biochemical, biotinylated probe, 635/667 nm fluorescence, primary screen (AID 1114).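 Further: probe is biotin-labelled aShh protein from a stem cell growth factor screen; measures binding of labelled protein to compounds printed on the slide; score merges feature fluorescence at 667 nm with signal-to-noise.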 The note with it: small-molecule microarray, higher = more signal.
Assay [8] is described as follows: probe aNog binding to arrayed compounds – biochemical, biotinylated probe, 635/667 nm fluorescence, primary screen (AID 1115).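 Further: probe is biotinylated aNog protein used at 0.15 µg/mL for 1 h at 4 C; z-score combines 667 nm fluorescence of each spot with its signal to noise.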 Particulars: small-molecule microarray, higher = more signal.
In assay [9] the target is Torsin-1A-interacting protein 1 (Homo sapiens) (UniProt Q5JTV8). Put plainly: compound microarray binding of lysate hLAP1 – cell lysate, small-molecule microarray, COS7 lysate, 635/667 nm fluorescence, primary screen (AID 1116). Particulars: 635 nm fluorescence, higher = more signal.
Chain of Torsin-1A-interacting protein 1 (Homo sapiens) (Q5JTV8 whole entry, looked up): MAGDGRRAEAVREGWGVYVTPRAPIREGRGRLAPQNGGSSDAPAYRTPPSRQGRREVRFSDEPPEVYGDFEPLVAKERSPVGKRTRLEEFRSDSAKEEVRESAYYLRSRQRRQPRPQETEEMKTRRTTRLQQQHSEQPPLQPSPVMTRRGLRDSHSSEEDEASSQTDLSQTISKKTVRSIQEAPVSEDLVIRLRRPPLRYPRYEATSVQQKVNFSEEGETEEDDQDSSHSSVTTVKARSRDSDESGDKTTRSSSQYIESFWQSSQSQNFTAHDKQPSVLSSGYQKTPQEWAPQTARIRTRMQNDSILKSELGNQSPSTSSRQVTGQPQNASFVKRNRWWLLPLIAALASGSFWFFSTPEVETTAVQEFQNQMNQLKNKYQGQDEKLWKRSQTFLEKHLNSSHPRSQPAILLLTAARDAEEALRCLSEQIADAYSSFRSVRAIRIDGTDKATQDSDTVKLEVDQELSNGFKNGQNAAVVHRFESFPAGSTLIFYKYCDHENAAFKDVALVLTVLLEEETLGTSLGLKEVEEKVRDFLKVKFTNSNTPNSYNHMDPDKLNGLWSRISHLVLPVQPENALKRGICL
Assay [10] has as its target Alpha-bungarotoxin (Bungarus multicinctus) (UniProt P60615). In words: compounds binding labelled alpha-BTX control protein – biochemical, small-molecule microarray, Alexa647 label, 635/667 nm fluorescence, artefact control for SMM control protein annotation, profiling panel (AID 1117). The note with it: alpha-BTX-A647 binding fluorescence, higher = more signal.

Chain of Left-right determination factor 2 (Homo sapiens) (O00292 whole entry, looked up): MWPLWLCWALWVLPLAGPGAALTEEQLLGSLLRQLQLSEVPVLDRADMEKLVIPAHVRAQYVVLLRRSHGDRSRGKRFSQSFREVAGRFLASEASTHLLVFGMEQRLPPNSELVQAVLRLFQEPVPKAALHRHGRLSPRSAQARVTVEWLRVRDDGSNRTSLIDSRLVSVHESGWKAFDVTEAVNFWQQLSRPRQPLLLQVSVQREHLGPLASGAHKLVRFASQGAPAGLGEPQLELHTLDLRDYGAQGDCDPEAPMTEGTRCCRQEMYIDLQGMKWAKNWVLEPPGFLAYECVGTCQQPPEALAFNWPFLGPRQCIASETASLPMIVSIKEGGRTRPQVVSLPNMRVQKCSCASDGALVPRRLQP
Chain of Alpha-bungarotoxin (Bungarus multicinctus) (P60615 whole entry, looked up): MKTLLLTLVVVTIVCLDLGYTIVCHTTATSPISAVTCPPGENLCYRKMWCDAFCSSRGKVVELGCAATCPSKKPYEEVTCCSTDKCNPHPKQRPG

Take `C=CC[C@H](O)c1ccc(O)c2ccccc12`: the composite z-score in assay [1] is 0.7; in assay [3], 0.685; in assay [4], -0.536; in assay [5], -1.32; in assay [6], -0.0521; in assay [7], 0.151. The composite z-score in assay [8] is -0.158; in assay [9], 0.655; in assay [10] it was 1.23. The compound further showed a z-score in assay [2] of -2.04.

Turning to `COc1ccc([Si](C)(C)[C@@H]2[C@@H](CC(=O)N3Cc4ccccc4C[C@H]3CO)O[C@]3(C(=O)N(Cc4ccc(I)cc4)c4ccccc43)[C@H]2C)cc1`, the composite z-score in assay [1] was 1.3; in assay [3], 0.878; in assay [4], 0.186; in assay [5] it was 0.426; in [6], -0.0472; in [7], -0.304. Moreover, the composite z-score in assay [8] is -0.503; in [9], 0.224; in assay [10] it was 0.308. In assay [2], this compound came in with a z-score of -3.76.

As for `C=CCOC(=O)[C@H]1[C@@H]2C(=O)O[C@@H](c3ccccc3)[C@@H](c3ccccc3)N2[C@@H](c2ccc(OCCOC(=O)[C@H]3C[C@H]4C(=O)NCC(=O)N4[C@H]3c3cccc(OCCO)c3)cc2)[C@]12C(=O)Nc1ccc(I)cc12`, the composite z-score was found to be 1.23 in [1]; 0.541 in [3]; 1.05 in assay [4]; 0.0934 in assay [5]; 0.0629 in [6]; 0.131 in [7]. Further, the composite z-score in [8] is 0.131; in assay [9] it was 1.44; in [10], 1.08. Besides, the z-score in assay [2] is -0.903.

In the case of `CCCCCN1CC=CC23O[C@@H]4/C=C\CCCOC(=O)C4[C@H]2C(=O)N(CCO)[C@@H]3C1=O` (stereo not given in full), the composite z-score was 1.45 in assay [1]; -0.155 in assay [3]; -0.173 in [4]; 0.463 in [5]; -0.13 in [6]; -0.0709 in assay [7]. For the same compound, the composite z-score in [8] was -0.191; in assay [9] it was 0.162; in [10], 0.227. In [2], this compound yielded a z-score of 0.548.

With `C=C(CCCC)C(=O)CC[C@H](OC(=O)c1ccccc1-c1ccccc1C(=O)O)c1cccc(OCCO)c1`, the composite z-score is -0.109 in [1]; 0.0292 in [3]; -0.268 in assay [4]; -0.832 in [5]; -0.13 in [6]; -0.0866 in [7]. Further, the composite z-score in assay [8] was -0.318; in assay [9], 0.206; in assay [10], -0.0274. The same compound had a z-score in [2] of -1.92.

For the compound `COc1ccc(C(O)C2C=CC3C(=O)N(C)C(=O)C3N2Nc2ccccc2)cc1` (stereo not given), the composite z-score was 1.22 in assay [1]; -0.132 in assay [3]; 0.675 in assay [4]; 0.283 in assay [5]; 0.0792 in assay [6]; 0.462 in assay [7]. For the same compound, the composite z-score was 1.76 in [8], 0.916 in assay [9] and 1.38 in assay [10]. The compound further registered a z-score in assay [2] of -1.14.

For the compound `COCCOC(=O)N1C(=O)[C@@]2(c3cc(C#CC4=CCCCC4)ccc31)[C@H](C(=O)N1CCCCCCC1)[C@H]1C(=O)O[C@H](c3ccccc3)[C@H](c3ccccc3)N1[C@@H]2c1ccccc1OCCO`, the composite z-score in [1] turned out to be 1.37; in [3], 0.327; in [4], 1.78; in assay [5] it was 0.759; in assay [6] it was 0.16; in [7], 0.926. Further, the composite z-score in [8] worked out at 1.2; in assay [9], 1.94; in assay [10], 1. In addition, the z-score in [2] was -0.794.

As to `COc1cc(CO)cc(I)c1O[C@H]1C=C(C(=O)NCCO)C[C@@H](N(CCN2CCOCC2)C(=O)C2CCCO2)[C@@H]1O` (stereo not given in full), the composite z-score is 0.35 in [1]; 0.445 in assay [3]; -0.292 in assay [4]; -0.671 in assay [5]; -0.0606 in assay [6]; -0.0769 in assay [7]. The composite z-score is -0.248 in [8], 0.11 in assay [9] and -0.197 in [10]. Further, in assay [2], the z-score is 0.109.

For `COC(=O)C(CC#Cc1ccc2c(c1)[C@]1(C(=O)N2)[C@H](c2ccc(OCCO)cc2)N2[C@H](c3ccccc3)[C@H](c3ccccc3)OC(=O)[C@H]2[C@@H]1C(N)=O)C(=O)OC`, the composite z-score in assay [1] was 1.41; in assay [3] it was -0.584; in assay [4], 0.627; in [5], -0.113; in [6] it was -0.156; in assay [7], -0.123. In addition, the composite z-score in assay [8] is -0.14; in [9], -0.358; in assay [10], 1.4. The z-score in assay [2] is -1.68.

Regarding `COc1c(C)cc(-c2nc(-c3ccccc3)c3c(c2C)CO[Si]3(C(C)C)C(C)C)cc1C`, the composite z-score was 0.0725 in assay [1]; 0.513 in assay [3]; 0.0032 in [4]; 0.154 in [5]; -0.0478 in [6]; -0.0769 in [7]. For the same compound, the composite z-score in assay [8] is 0.239; in assay [9], -0.0032; in [10], -0.0073. The compound also yielded a z-score in assay [2] of -0.77.

In the case of `C=CCNC(=O)[C@@H]1[C@H]2C(=O)O[C@H](c3ccccc3)[C@H](c3ccccc3)N2[C@H](c2ccc(OCCO)cc2)[C@@]12C(=O)Nc1ccc(C#CC3=CCCCC3)cc12`, the composite z-score in assay [1] was 0.0834; in assay [3], 0.413; in assay [4], 1.62; in assay [5], 0.107; in assay [6] it was -0.012; in assay [7], 0.103. Moreover, the composite z-score in assay [8] was found to be 0.843; in assay [9], 0.803; in assay [10], 2.23. In addition, the z-score in assay [2] was -2.53.

Take `COCCCNC(=O)[C@@]1(c2ccc([N+](=O)[O-])cc2)CC(=O)N(C2CCCCC2)[C@@H]1c1ccc(CO)cc1I`: the composite z-score is -0.191 in assay [1]; -0.199 in assay [3]; 0.582 in assay [4]; -0.0952 in assay [5]; -0.0051 in assay [6]; -0.0904 in assay [7]. Further, the composite z-score in assay [8] came out at 0.968; in assay [9], 1.17; in assay [10] it was 0.302. The compound further had a z-score in [2] of -1.9.

Consider `C=C1C(=O)C=C2CN(C(=O)c3ccccc3)[C@@](Cc3ccc(F)cc3)(C(=O)OC)[C@@H]12`, for which the composite z-score is 1.39 in assay [1]; -0.406 in assay [3]; 2.19 in assay [4]; 1.08 in assay [5]; 0.177 in assay [6]; -0.0626 in [7]. In addition, the composite z-score in assay [8] amounted to 1.99; in assay [9] it was 0.952; in [10], 1.85. In assay [2], this compound came in with a z-score of -3.68.

These data come from PubChem BioAssay.
